Measurements taken from PubChem BioAssay AID588519 (ICCB-Longwood Screening Facility, Harvard Medical School, 2011).
Screen size: about 150,000 compounds; about 1,000 (0.67%) were called active. This is one part of a sample in which actives are shown more often than they occur. Rule as the data show it: active = % elongation below about 90%; inactive = the rest, inconclusive results apart.

Molecular target: Genome polyprotein (Poliovirus type 1 (strain Mahoney)) (UniProt P03300)
Test: poliovirus RdRp elongation inhibitors, primary screen, biochemical, fluorescence polarization, total intensity (AID 588519); as to z-score: compound at 16.7 µg/mL
Settings: poliovirus polymerase elongation, stronger effect = lower value; for % elongation: compound at 16.7 µg/mL; for z-score: measured here: FP z-score
[1] = measured here: total intensity read-out

Sequence of Genome polyprotein (Poliovirus type 1 (strain Mahoney)) (P03300 1749-2209 limits assumed): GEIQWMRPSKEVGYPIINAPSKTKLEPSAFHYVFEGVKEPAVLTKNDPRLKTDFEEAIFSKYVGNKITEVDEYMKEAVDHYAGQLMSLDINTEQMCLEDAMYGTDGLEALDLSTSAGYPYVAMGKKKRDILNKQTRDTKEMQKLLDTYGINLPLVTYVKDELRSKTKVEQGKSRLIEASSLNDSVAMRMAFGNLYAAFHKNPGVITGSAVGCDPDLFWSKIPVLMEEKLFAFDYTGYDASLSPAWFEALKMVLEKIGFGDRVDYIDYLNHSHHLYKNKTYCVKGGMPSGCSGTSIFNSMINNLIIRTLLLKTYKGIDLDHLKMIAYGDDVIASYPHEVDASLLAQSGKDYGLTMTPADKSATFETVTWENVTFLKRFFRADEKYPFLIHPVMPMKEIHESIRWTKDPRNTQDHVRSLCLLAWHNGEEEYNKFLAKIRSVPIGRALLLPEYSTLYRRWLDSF

SMILES	% elongation	z-score	% elongation [1]
CC(C)(C)c1ccc(C(=O)NCCn2c(N)c(C#N)c3nc4ccccc4nc32)cc1	107% (inactive)	0.5	112%
O=c1c(Cl)c(NC2CC2)cnn1-c1ccccc1	102% (inactive)	0.2	103%
CCOc1ccc(NC(=O)c2c(NCc3cccc(OC)c3OC)sc3c2CCC3)cc1	108% (inactive)	0.4	114%
COC(=O)c1cc(N2CCNCC2)nc2ccccc12	88% (active)	-1.4	88%
O=C(COC(=O)C1CCC(=O)N1)Nc1nc(-c2ccccc2)cs1 (configuration not stated)	101% (inactive)	-0.2	104%
CCSc1nnc(NC(=O)/C=C/c2ccc3c(c2)OCCO3)s1	85% (active)	-3.6	91%
COc1ccc2c(c1)Cc1sc(NC(=O)c3ccccc3Br)nc1-2	59% (active)	-7.3	63%
O=C1Nc2ccccc2C1=Nc1cccc(C(F)(F)F)c1	88% (active)	-1.2	90%
N#CSc1ccc(N2CCCCC2)cc1	99% (inactive)	-0.2	100%
O=C1C(Nc2ccc(O)cc2)=C(n2nnc3ccccc32)C(=O)c2ccccc21	79% (active)	-2.2	79%
CNC(=O)C1Cc2cc(S(=O)(=O)N3CCCC3)ccc2N1C(C)=O (configuration not stated)	99% (inactive)	-1.3	103%
CCNC(=O)C1CCCN(S(=O)(=O)N(CC)c2ccc(OCC)cc2)C1 (configuration not stated)	103% (inactive)	0.5	105%
CCC(c1nnc(SCc2nc3sc4c(c3c(=O)[nH]2)CCC4)n1Cc1ccccc1)N(C)C (configuration not stated)	114% (inactive)	2	106%
CCCCC(=O)Nc1sc2c(c1C#N)CCCC2	92% (inactive)	-1.4	100%
NC(=O)C1CCN(C(=S)Nc2ccccc2)CC1	103% (inactive)	1.1	103%
CC(C)(C)C1C/C(=C/c2ccco2)C(=O)/C(=C/c2ccco2)C1 (configuration not stated)	76% (inactive)	-3.3	189%
Cc1cc(N2CCNCC2)nc(C)n1	102% (inactive)	0.1	102%
CC(C)(C)NCC(O)COc1c(Br)ccc2c1sc1nc3n(c(=O)c12)CCCCC3 (configuration not stated)	69% (active)	-4.7	96%
Cc1nc2ccccc2nc1OCC(=O)N(C1CCCCC1)C1CCCCC1	99% (inactive)	-0.3	97%
COc1cccc(NC(=O)CN(C)CC(=O)Nc2ccc3c(c2)CCC3)c1	100% (inactive)	-0.4	101%
CCOCCCNC(=O)c1c(NC(=O)Cc2coc3c(C)c(C)ccc23)sc2c1CCC2	116% (inactive)	0.1	117%
CCCCN(C)C(=O)C1CCCN(c2nnc(C)c3c(C)n(-c4ccccc4)nc23)C1 (configuration not stated)	101% (inactive)	-0.1	103%
CCn1c2ccccc2c2cc(P(=S)(OC)OC)ccc21	81% (active)	-2.3	86%
Cc1c(C(=O)NC(C)CCc2ccccc2)oc2c1C(=O)CCC2 (configuration not stated)	102% (inactive)	0	102%
CCOC(=O)C(N)Cc1c[nH]c2ccccc12 (configuration not stated)	100% (inactive)	-0.3	101%
Cc1cc(C)c2nc(-c3ccco3)cc(C(=O)O)c2c1	96% (inactive)	-1.9	93%
CN=C(Cl)c1cccs1	99% (inactive)	-0.6	101%

SMILES	% elongation	z-score	% elongation [1]
O=C(O)/C(=C/C(=O)c1ccccc1)Nc1ccc(OC(F)(F)F)cc1	103% (inactive)	0	111%
CCCCN(C)C(=O)C1CCN(c2nn3cc(-c4ccc(OC)cc4)nc3s2)CC1	104% (inactive)	0.4	105%
Cc1ccc2nc(C)c3c(c2c1)N(c1ccccc1)CC3	89% (active)	-2.3	89%
CCn1c(=O)c(=O)n(CC)c2cc(N3CCCCC3)c(NC(=O)c3cccc(F)c3)cc21	104% (inactive)	-0.3	107%
CCOC(=O)c1cnc2c(C)c(C)ccc2c1NCCCN(C)C	69% (active)	-5	53%
CCN1CCN(C(=O)C2CCCCC2C(=O)O)CC1 (configuration not stated)	102% (inactive)	0	103%
Cc1ccc2oc(=O)c3cc(C(=O)NC4CCCC4)sc3c2c1	104% (inactive)	0.9	98%
O=C(O)CN1C(=O)/C(=C2/OC(=O)c3ccccc32)SC1=S	101% (inactive)	-0.1	99%
COc1ccc(-c2noc(CC(=O)N(C)c3ccccc3)n2)cc1	106% (inactive)	0.7	100%
COc1ccc(OCCCn2c(C3CC(=O)N(c4ccc(F)cc4)C3)nc3ccccc32)cc1 (configuration not stated)	109% (inactive)	0.4	110%
COc1ccccc1CNC(=O)CS(=O)(=O)c1cccc2nsnc12	105% (inactive)	-0.4	112%
O=C1CCC/C1=C1\SCC(=O)N1c1ccccc1	101% (inactive)	-0.3	99%
COC(=O)c1sc(C)cc1OC(=O)c1ccc(OC)cc1	99% (inactive)	-0.2	100%
Nc1[nH]c(=S)sc1C(=O)Nc1nccs1	70% (active)	-3.3	75%
COC(=O)CSc1nnc2c(n1)[nH]c1ccccc12	102% (inactive)	0.2	108%
CC(NC(=O)Nc1cccnc1)N1C(=O)C2C3C=CC(C3)C2C1=O (configuration not stated)	100% (inactive)	-0.4	103%
C#CCN1CCS(=O)(=O)CC1	100% (inactive)	-0.3	103%
CC(C)/C=N/NC(=O)c1ccccc1	103% (inactive)	0.3	103%
O=C(Nc1sc2c(c1C(=O)NCCc1ccccc1)CCC2)c1ccco1	103% (inactive)	0.4	105%
COC(=O)c1cc(-c2cccs2)nc2ccccc12	101% (inactive)	-0.1	101%
Cc1ccc(Cn2c(CNC(=O)c3ccccc3)nc3ccccc32)cc1	100% (inactive)	-0.3	104%
C=CCSc1nnc(NC(=O)CCNS(=O)(=O)c2ccccc2)s1	103% (inactive)	0.2	107%
CC1CC(C)CN(C(=O)C(C)Sc2nnnn2-c2ccc(Cl)cc2)C1 (configuration not stated)	98% (inactive)	-0.5	99%
CN(C)/N=C/C=C1\CCC/C(=C\C=N\N(C)C)C1=O	165% (inactive)	6.6	154%
COC1CC(O[C@@H]2[C@H](C)[C@H](OC3OC(C)CC(N(C)C)C3OC(C)=O)[C@H](C)CC3(CO3)C(=O)[C@@H](C)C(OC(C)=O)[C@H](C)[C@H](C)OC(=O)[C@@H]2C)OC(C)C1OC(C)=O (some centres not stated)	100% (inactive)	0.2	103%
CCN(C(=O)CSc1nnc2scc(-c3cccc(OC)c3)n12)c1ccccc1	103% (inactive)	0.2	100%
CC(C)n1c(-c2ccncc2)n[nH]c1=S	102% (inactive)	0.7	103%
